# Inconclusive results are not listed. Where a call stands in place of a potency, no number is given. Calls of active or inactive are those of the source. Calls follow the shape of the dose curve; as a rule, active = well fitted inhibition curve with a large enough effect; inconclusive = small, poorly fitted or top-dose-only effect; inactive = flat fitted curve, though single readings scatter. Where a SMILES comes first, the peptide text is derived from it. Bridges are numbered along the chain shown (N, C = ends). [ ]: non-standard residue; d: D form. hArg = N=C(N)NCCCC[C@H](N)C(=O)O; Mpa = O=C(O)CCS
# System: 3D7
# Test: qHTS profiling for inhibitors of Plasmodium falciparum proliferation (AID 504749); also: nearly all actives have a fitted effect of over 60% in size
# Details: P. falciparum in erythrocytes, SYBR Green DNA, 72 h; series mostly up to 28.7 µM
# In short: (§1)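 SYBR Green fluorescence (ex 485 nm, em 535 nm) reports parasite DNA after 72 h compound exposure of infected red cells at 0.3% parasitemia, 2.5% hematocrit; signal normalized to 0.29 uM artemisinin and vehicle wells.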
# Potency is read from the fitted curve at half-maximal effect.
row,Compound,Potency
1,COc1ccccc1OC(=O)Oc1ccccc1OC,inactive
2,C[C@@H]1O[C@@H](OC[C@H]2O[C@@H](Oc3c(-c4ccc(O)c(O)c4)oc4cc(O)cc(O)c4c3=O)[C@H](O)[C@@H](O)[C@@H]2O)[C@H](O)[C@H](O)[C@H]1O,inactive
3,CCCCCCCCCCCCCCCCCCO,inactive
4,CC1CCN(CCCC(=O)c2ccc(F)cc2)CC1,inactive
5,O=C(O)CCCc1ccccc1,inactive
6,CC(C(=O)O)c1ccc2c(c1)Cc1cccnc1O2 (stereo not given),inactive
7,NS(=O)(=O)c1cc(-c2nn[nH]n2)c(NCc2cccs2)cc1Cl,inactive
8,CCOc1cc(NC(C)=O)ccc1C(=O)OC,inactive
9,Cc1c(N(C)C)c(=O)n(-c2ccccc2)n1C,inactive
10,O=C(Cn1ccnc1[N+](=O)[O-])NCc1ccccc1,inactive
11,COc1ccccc1Oc1c(NS(=O)(=O)c2ccc(C(C)(C)C)cc2)nc(-c2ncccn2)nc1OCCO,inactive
12,O=S1(=O)OC(c2ccc(O)cc2)(c2ccc(O)cc2)c2ccccc21,inactive
13,CC1CC(OC(=O)c2ccccc2O)CC(C)(C)C1 (stereo not given),inactive
14,Cc1cc(C)nc(NS(=O)(=O)c2ccc(N)cc2)n1,inactive
15,C[C@@H](N)C(=O)O,inactive
16,Cc1cc(O)cc(C)c1Cl,inactive
17,CC(=O)NCc1c(I)c(NC(C)=O)c(I)c(C(=O)O)c1I,inactive
18,CCc1cccc(CC)c1NC(=O)CN(CC(=O)O)CC(=O)O,inactive

# System: 7G8
# Test: as above
# Details: P. falciparum in erythrocytes, SYBR Green DNA, 72 h; series mostly up to 28.7 µM
# In short: as §1
row,Compound,Potency
1,NC(=O)[C@@H]1CSSCCC(=O)N[C@@H](CCCCN=C(N)N)C(=O)NCC(=O)N[C@@H](CC(=O)O)C(=O)N[C@@H](Cc2c[nH]c3ccccc23)C(=O)N2CCC[C@H]2C(=O)N1 ([Mpa][hArg]GDWPC-NH2; disulfide 1-7),inactive
2,CCCCCCCCCCCCCCCCC(C(=O)O)C(O)(CC(=O)O)C(=O)O (stereo not given),inactive
3,COC(=O)c1cccnc1,inactive
4,NC(N)=NS(=O)(=O)c1ccc(N)cc1,inactive
5,Cc1c(C)c2c(c(C)c1OC(=O)c1cccnc1)CC[C@@](C)(CCC[C@H](C)CCC[C@H](C)CCCC(C)C)O2,inactive
6,NC(=O)c1ccc([N+](=O)[O-])cc1Cl,8.91 µM (active)
7,COc1ccc(C(=O)NCc2ccc(OCCN(C)C)cc2)cc1OC,inactive
8,CCS(=O)(=O)CCn1c([N+](=O)[O-])cnc1C,inactive
9,CC(=O)Nc1ccccc1,inactive
10,O=C(O)CCC(=O)O,inactive
11,CC[N+](CC)(CC(=O)Nc1c(C)cccc1C)Cc1ccccc1,inactive
12,NC(=O)CC[C@@H](N)C(=O)O,inactive
13,O=C(O)CNC(=O)c1ccccc1I,inactive
14,CN/C(=C\[N+](=O)[O-])NCCSCc1csc(CN(C)C)n1,inactive
15,O=C(/C=C/c1ccccc1)OCc1ccccc1,inactive
16,CCCCOC(=O)c1ccc(N)cc1,inactive
17,CC(C)C[C@@H](N)C(=O)O,inactive
18,CC(C)(C)C(=O)OCOC(=O)[C@@H]1N2C(=O)[C@@H](NC(=O)[C@H](N)c3ccccc3)[C@H]2SC1(C)C,inactive
19,O=C(OOC(=O)c1ccccc1)c1ccccc1,inactive

row,Compound,Potency
1,COc1ccccc1OC(=O)Oc1ccccc1OC,inactive
2,C[C@@H]1O[C@@H](OC[C@H]2O[C@@H](Oc3c(-c4ccc(O)c(O)c4)oc4cc(O)cc(O)c4c3=O)[C@H](O)[C@@H](O)[C@@H]2O)[C@H](O)[C@H](O)[C@H]1O,inactive
3,CCCCCCCCCCCCCCCCCCO,inactive
4,CC1CCN(CCCC(=O)c2ccc(F)cc2)CC1,inactive
5,O=C(O)CCCc1ccccc1,inactive
6,CC(C(=O)O)c1ccc2c(c1)Cc1cccnc1O2 (stereo not given),inactive
7,NS(=O)(=O)c1cc(-c2nn[nH]n2)c(NCc2cccs2)cc1Cl,inactive
8,CCOc1cc(NC(C)=O)ccc1C(=O)OC,inactive
9,Cc1c(N(C)C)c(=O)n(-c2ccccc2)n1C,inactive
10,O=C(Cn1ccnc1[N+](=O)[O-])NCc1ccccc1,inactive
11,COc1ccccc1Oc1c(NS(=O)(=O)c2ccc(C(C)(C)C)cc2)nc(-c2ncccn2)nc1OCCO,inactive
12,O=S1(=O)OC(c2ccc(O)cc2)(c2ccc(O)cc2)c2ccccc21,inactive
13,CC1CC(OC(=O)c2ccccc2O)CC(C)(C)C1 (stereo not given),inactive
14,Cc1cc(C)nc(NS(=O)(=O)c2ccc(N)cc2)n1,inactive
15,C[C@@H](N)C(=O)O,inactive
16,Cc1cc(O)cc(C)c1Cl,10 µM (active)
17,CC(=O)NCc1c(I)c(NC(C)=O)c(I)c(C(=O)O)c1I,inactive
18,CCc1cccc(CC)c1NC(=O)CN(CC(=O)O)CC(=O)O,inactive

# From PubChem BioAssay (NCATS)
